This excerpt belongs to a sample that is enriched for hits.
CHX counter = counter-screen for Shiga toxin inhibitors: cycloheximide protein synthesis inhibition; 300,000 compounds, 12% hits; AID 2314; max response, %; cell reporter, cycloheximide protein synthesis inhibition counterscreen; in the data active = max response mostly above about 13%, no sharp cut-off; inactive = mostly below about 14%; note: read at 38.3 µM for the half of the compounds with a filed dose; 0% is about no effect
Shiga inhibitor = blocks Shiga toxin action in Vero cells. inhibition, % at 38.7 µM. 290,000 compounds, 9.2% hits. Vero cells, Shiga toxin protein synthesis inhibition reporter; in the data active = inhibition mostly above about 28%, no sharp cut-off; inactive = mostly below about 43%; note: 0% is about no effect
VACV Venus inh = inhibitors of vaccinia virus (Venus reporter) | Vaccinia virus Venus reporter expression, fluorescence | Potency, µM (titrated, usually from 36.5 µM), without a hit: at the highest dose activity change, negative = inhibition, most hits filed as inhibitors | 330,000 compounds, 0.46% hits | AID 720580; calls by dose curve; tested in A549 cells; note: potency is the fitted concentration of half-maximal effect; % is set by controls: 0 for no effect and ±100 for the full control effect; nearly all actives have a fitted effect of over 30% in size
MARV entry inh = inhibitors of Marburg virus binding or cell entry; Marburg virus pseudotyped entry inhibition, cell reporter; Potency, µM (doses to about 37.8 µM), for inactives: at the top dose activity change, negative = inhibition, actives largely listed as inhibitors; 300,000 compounds, 1.8% hits; AID 540276; calls by dose curve; tested in HEK293 cells; note: potency is the fitted concentration of half-maximal effect; % is set by controls: 0 for no effect and ±100 for the full control effect
LASV entry inh = blocks Lassa virus binding to or entry into cells; Lassa virus pseudotype entry inhibition, cell reporter; AID 540256; 300,000 compounds, 1.2% hits; Potency, µM (doses to about 37.9 µM), inactives show top-dose activity change, negative = inhibition, hits mostly inhibitors; calls by dose curve; tested in HEK293 cells; note: potency is the fitted concentration of half-maximal effect; % is set by controls: 0 for no effect and ±100 for the full control effect; nearly all actives have a fitted effect of over 50% in size
Vaccinia mCherry = inhibitors of vaccinia virus infection (mCherry reporter signal). Potency, µM (top dose mostly 36.5 µM), for inactives: top-dose activity change, negative = inhibition, most hits filed as inhibitors. Vaccinia virus mCherry reporter infection, fluorescence. 310,000 compounds, 0.63% hits. AID 720579; calls by dose curve; tested in A549 cells; note: potency is the fitted concentration of half-maximal effect; % is set by controls: 0 for no effect and ±100 for the full control effect; nearly all actives have a fitted effect of over 35% in size
* marks the source's active call; other numbers are inactive results; i = inactive; ? = inconclusive; · = not tested or not shown; [ ] = dose if it differs, or a comment.

SMILES	CHX counter	Shiga inhibitor	VACV Venus inh	MARV entry inh	LASV entry inh	Vaccinia mCherry
COCCNC(=O)c1ccc2c(c1)ncn2-c1cccc(C)c1	15.4*	29.9	·	·	·	·
CC(C)(C)C(=O)Oc1ccc2cc(-c3ccc4ccccc4n3)c(=O)oc2c1	-2.3	-1.4	1.5%	15.7%	17.4%	-18.1%
Cc1cccc(-n2nc([N+](=O)[O-])c(=NCc3cccnc3)n2O)c1	24.0	16.3	?	-2.1%	1.6%	?
O=C(NCCNC(=O)c1cccs1)c1ccco1	-3.6	32.3	·	-21.0%	-1.5%	·
Cc1ccc(C(=O)N/C(=C/c2cccs2)C(=O)NCCCn2ccnc2)cc1	-1.7	4.5	-2.4%	-0.3%	0.0%	-7.6%
O=C1OC2(c3cc(I)c(O)c(I)c3Oc3c2cc(I)c(O)c3I)c2c(Cl)c(Cl)c(Cl)c(Cl)c21	-7.0	-14.7	·	·	·	·
CCc1nnc(NC(=O)CCC(=O)N2CCN(C3c4ccccc4-c4ccccc43)CC2)s1	-3.3	-2.1	-16.3%	-10.9%	-0.8%	i
CCOc1ccc(C(=O)Nc2ccc3nc(SCc4ccccc4)sc3c2)cc1	·	·	10µM*	2.0%[46.1 µM]	3.3%[46.1 µM]	?
CCN(CC)C(=O)c1ccc2c(c1)N(Cc1c(F)cccc1Cl)C(=O)c1ccccc1S2	·	·	-10.6%	?	?	-12.4%
O=C(Cn1nnc(-c2cccs2)n1)NCc1cccs1	64.8*	11.0	5.8%	-9.1%[46.1 µM]	·	-5.7%
COc1cc(NC(=O)c2cc(OC)c(OC)c(OC)c2)ccc1NC(=O)c1cccs1	0.6	-42.1	-14.8%	-17.5%	-27.0%	-11.3%
O=C(C(=O)c1ccc(O)cc1)c1ccccc1	2.1	17.1	·	·	·	·
N/C(=N\OC(=O)c1ccc(Cl)cc1)c1ccccn1	7.2	32.6	·	?	?	·
COc1ccc(C(=O)NCCCc2ccccc2)cc1OC	14.0*	·	-5.1%	10.2%[46.1 µM]	?	-9.9%
COc1ccc(-c2csc3nc(-c4cccnc4)nc(Cl)c23)cc1OC	4.0	-7.9	-29.6%	?	?	-25.3%
COc1cc(/C=N/N(C)C)ccc1OC(=O)c1cccs1	28.7*	71.1*	-0.3%	3.2%	24.1%	-9.3%
CCc1cc2c(-c3ccccc3)cc(=O)oc2cc1OCC(=O)NCC1CCC(C(=O)O)CC1 (centres undefined)	-1.8	10.1	-8.7%	·	·	-1.8%
O=C(Nc1c(F)cc(F)cc1Br)c1cc(-c2ccc(O)cc2)on1	30.7*	22.9	-17.6%	·	·	i
CCOc1ccc(-c2cc(C(=O)N3CCN(c4ccccn4)CC3)c3ccccc3n2)cc1	35*	54*	?	?	?	?
Cc1sc2ncnc(Sc3ccccc3C(=O)Nc3ccc(Br)cc3)c2c1C	28.8*	51.3*	-9.4%	-18.4%	-19.0%	-19.5%
O=C(Nc1ccc(CN2CCCCC2)cc1)c1ccc2c(c1)OCO2	20.4*	33.7*	·	20.3%	-10.8%	·
Cc1nc(Nc2ccc3c(c2)OCCO3)c2oc3ccccc3c2n1	25.7*	83.4*	-14.0%	?	?	-15.2%
O=C(NC(=S)Nc1cccnc1Cl)c1ccco1	21.2*	55.0*	·	·	·	·
O=C1NC[C@@H](CCCCN2C[C@H](Cc3ccccc3)N(CC3CCCCC3)C(=O)C2=O)N(Cc2ccccc2)C1=O	·	·	-2.1%	·	·	14.8%
COc1ccc(N/C=C\C(=O)c2ccc(Br)cc2)cc1OC	28.5*	27.1	0.4%	?	-2.8%	-2.0%
SMILES	CHX counter	Shiga inhibitor	VACV Venus inh	MARV entry inh	LASV entry inh	Vaccinia mCherry
O=C(/C=C/c1cccc([N+](=O)[O-])c1)c1ccc2c(c1)OCCO2	-1.3	-5.7	-11.8%	?	-5.3%	-17.0%
O=C(Oc1ccccc1)N1CCOCC1	-2.6	-10.8	-6.5%	?	?	-14.0%
CC(C)c1ccc(C(=O)NCCCN2CCOCC2)cc1	37.1*	59.6	·	·	·	·
COC(=O)c1ccccc1NC(=O)CSc1nncn1-c1ccccn1	-2.5	-0.8	0.4%	0.6%[46.1 µM]	·	-3.3%
CC(C)=CCN1C(=O)[C@@]2(CC(C)=CC[C@@H](COc3ccccc3)O2)c2ccccc21	·	·	·	3.3%[14.2 µM]	?	·
Cc1ccc(-c2cc(C(=O)NCc3cccs3)no2)cc1	9.1*	23.1	-9.3%	12.8%	3.9%	-15.2%
COc1cc(/C=N/Nc2nc(C)nc3c2cnn3-c2ccccc2)ccc1O	-2.4	-1.8	?	11.2µM*	?	?
Cc1ccc(/C=N/N=C/c2ccc(C)cc2)cc1	36.5*	74.3*	-5.3%	7.0%	2.6%	-10.1%
COc1cccc(C(O)c2ncc(-c3cccc(F)c3)[nH]2)c1 (centres undefined)	·	·	-9.1%	·	·	i
C=CCC[C@H](Cc1ccc(F)cc1)C(=O)OC[C@H](Cc1c[nH]c2ccccc12)NC(=O)[C@H](CC=C)CC(=O)N[C@H](CO)Cc1ccccc1	·	·	?	·	·	-27.7%
CNC(=O)[C@@]1(C)C=C[C@@H](Cc2ccccc2)N1C(=O)OC	21.8*	50.1	-7.0%	21.1%	18.9%	i
c1cc2c(cc1NC1CCCCCC1)OCO2	15.9*	11.4	-2.3%	-2.1%	14.1%	-13.6%
O=C(NNc1ccccc1F)c1cccs1	·	·	-4.4%	·	·	-14.6%
CCc1cccc(C)c1NC(=O)COC(=O)Cn1c(C)csc1=O	·	·	-6.7%	4.9%[46.1 µM]	-0.5%	-0.5%
CCCOc1ccc(C(=O)ON=C2CCN(C)CC2)cc1	8.7	46.5	·	8.0%	6.8%	·
COC(=O)[C@@]1(Cc2ccc(F)cc2)[C@H]2c3cc(C(=O)N(C)C)n(Cc4ccc(OC)c(OC)c4)c3C[C@H]2CN1C(=O)c1ccccc1	-3.7	-7.3	-28.9%	?	?	-11.2%
CC(C)(C)c1ccc(S(=O)(=O)NCc2ccccn2)cc1	18.0*	48.2	-15.7%	15.0%	5.8%	-2.0%
Cn1c2ccccc2c2cc(/C=N/NC(=O)c3ccccc3F)ccc21	41.1*	78.7*	·	·	·	·
S=C(NCc1ccc2c(c1)OCO2)Nc1ccc2nsnc2c1	15.2*	36.5	-5.0%	-35.5%[46.1 µM]	18.5%	-13.4%
O=C1C=C(Nc2ccc(Cl)cc2)C(=O)N1c1ccc(Cl)cc1	13.3	-2.9	·	0.0%	-0.9%	·
CC(C)(Oc1ccc(Cl)cc1)C(=O)Nc1ccc2oc(=O)ccc2c1	-2.3	-9.1	-8.0%	-9.7%	-2.2%	-4.5%
Cc1nn(-c2ccccc2)c(Cl)c1/C=N/NC(=O)c1ccc(CNc2ccccc2)o1	25.3*	44.5*	-0.2%	15.2%	?	-15.1%
Cc1cccc(CNCCn2cc(C(=O)Nc3ccccc3)nn2)c1	·	·	-15.8%	·	·	-15.0%
Cc1cc(OCc2cc(C(=O)NC3CCC3)no2)cc(C)c1Cl	4.1	-1.6	·	·	·	·
COc1ccc(C(NC(C)=O)c2cc(Cl)c3cccnc3c2O)cc1 (centres undefined)	-5.4	·	·	·	·	·
CC(Oc1ccccc1)C(=O)NNC(=O)c1ccccn1 (centres undefined)	5.2	18.7	?	?	?	?
COc1ccc(CCN(C)C(=O)Cc2ccc(-c3ccccc3)cc2)cc1OC	21.5*	-6.8	-19.3%	?	?	?
NC(=O)c1ccc(-n2nnnc2SCc2ccccc2)cc1	6.3	2.8	-16.8%	-9.4%	-28.0%	i
O=C(CCS(=O)(=O)c1cccs1)NC1CCCCCC1	30.7*	115.3*	·	?	?	·
N/C(Cc1ccc(Cl)cc1Cl)=N\OC(=O)c1ccccc1F	53.3*	74.6*	-1.4%	-12.4%[46.1 µM]	14.2%[46.1 µM]	i
